Among the data in PubChem BioAssay are composite z-score and z-score values, retold here.

Calls of active or inactive are those of the source.

A short description of test [1]: small molecules captured by biotinylated probe aFSTL3 – biochemical, small-molecule microarray, fluorescence 635/667, stem cell growth factor project, primary screen (AID 1064).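 Note: measures binding of the biotinylated anti-FSTL3 antibody to printed compounds.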 As to conditions: higher = more signal.
Test [2] is described as follows: binders from COS7 lysate, DM2A8 probe, primary screen, torsin A project, cell lysate, small-molecule microarray, fluorescence 635/667 (AID 1065). The following applies: higher = more signal, COS7 lysate expressing mutant human TOR1A.
A short description of test [3]: small molecules captured by biotinylated probe aFGF2 – biochemical, small-molecule microarray, fluorescence 635/667, stem cell growth factor project, primary screen (AID 1067).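 Note: measures binding of biotinylated aFGF2 protein to printed compounds on slides; z-score merges feature fluorescence and signal-to-noise across triplicate slides.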 The following applies: higher = more signal.
The nature of test [4]: small molecules captured by biotinylated probe aFGF10 – biochemical, small-molecule microarray, fluorescence 635/667, stem cell growth factor project, primary screen (AID 1071).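 Note: score merges 667 nm spot intensity and signal to noise from triplicate slides.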 The following applies: higher = more signal.
Test [5] addresses Neurogenic locus notch homolog protein 2 (Homo sapiens) (UniProt Q04721). Kind of test: small molecules binding Notch2 protein – biochemical, small-molecule microarray, 635 nm fluorescence, stem cell growth factors, primary screen (AID 1073). The following applies: higher = more signal.
Test [6] deals with Pro-neuregulin-1, membrane-bound isoform (Homo sapiens) (UniProt Q02297). Kind of test: small molecules binding neuregulin-1 protein – biochemical, small-molecule microarray, fluorescence 635/667, psychiatric disease protein project, primary screen (AID 1075).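 Note: score combines 667 nm spot fluorescence with signal to noise.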 As to conditions: NRG1 binding, 635 nm fluorescence, higher = more signal.
Chain of Pro-neuregulin-1, membrane-bound isoform (Homo sapiens) (Q02297 whole entry, looked up, the tested form may be a part, canonical isoform): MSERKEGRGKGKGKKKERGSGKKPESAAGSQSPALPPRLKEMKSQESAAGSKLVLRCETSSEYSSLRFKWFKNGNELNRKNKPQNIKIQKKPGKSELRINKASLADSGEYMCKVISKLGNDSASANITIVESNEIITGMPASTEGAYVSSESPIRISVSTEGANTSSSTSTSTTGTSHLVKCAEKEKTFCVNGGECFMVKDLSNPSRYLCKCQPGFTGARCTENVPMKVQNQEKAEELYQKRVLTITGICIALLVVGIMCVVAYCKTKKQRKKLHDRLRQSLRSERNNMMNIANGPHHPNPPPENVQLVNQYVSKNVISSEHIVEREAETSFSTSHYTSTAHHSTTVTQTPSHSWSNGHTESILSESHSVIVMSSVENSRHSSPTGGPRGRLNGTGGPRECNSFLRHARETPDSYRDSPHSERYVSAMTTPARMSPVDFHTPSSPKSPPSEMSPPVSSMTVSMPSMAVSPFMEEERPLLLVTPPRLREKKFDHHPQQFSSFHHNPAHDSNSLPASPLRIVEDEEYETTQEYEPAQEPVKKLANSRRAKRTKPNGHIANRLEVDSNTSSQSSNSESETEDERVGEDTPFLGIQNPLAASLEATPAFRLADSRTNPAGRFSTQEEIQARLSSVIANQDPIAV
The test system of test [7] is Neuregulin-1 EGF-like domain. Kind of test: small molecules binding NRG1 EGF domain – biochemical, small-molecule microarray, 635 nm fluorescence, primary screen (AID 1081).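 Note: binding of the protein to compounds printed on small-molecule microarray slides.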 As to conditions: higher = more signal.
Test [8] in a line: FRG1 expression reporter modulators in myotubes – cell-based, C2C12 myotubes, firefly/Renilla luciferase, luminescence, FRG1 inhibition for FSHD, primary screen (AID 1084). The following applies: FRG1 promoter luciferase, higher = more signal, called active from +8 up or from −8 down.
Test [9] can be described thus: small molecules captured by biotinylated probe aFST – biochemical, small-molecule microarray, fluorescence 635/667, stem cell growth factor project, primary screen (AID 1086).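 Note: score merges 667 nm fluorescence with signal-to-noise of each printed compound spot.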 As to conditions: higher = more signal.
Test [10] is described as follows: binders of probe aHhip on microarray, primary screen, stem cell growth factor project, biochemical, small-molecule microarray, fluorescence 635/667 (AID 1087).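 Note: score merges spot fluorescence at 667nm with spot signal to noise ratio.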 The following applies: higher = more signal.
In test [11] the test system is PRMT1 (protein arginine N-methyltransferase 1). Kind of test: small molecules binding arginine methyltransferase PRMT1 – biochemical, small-molecule microarray, 635 nm fluorescence, primary screen (AID 1088).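 Note: binding of Prmt1 protein to compounds spotted on small-molecule microarray slides.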 The following applies: higher = more signal.
Test [12] in a line: growth effects on S. cerevisiae YJM789 – YJM789 clinical isolate, OD600, 24 h, basal, primary screen (AID 1089).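 Note: growth of clinical yeast isolate S. cerevisiae YJM 789 seeded 1000 cells per well; test concentration not given here.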 The following applies: higher = more signal, called active from +8 up or from −8 down.
Test [13] in a line: S. pombe growth modifiers, basal conditions – strain 972, OD600, 24 h, no modulator, primary screen (AID 1090).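 Note: basal condition with compound alone and no growth modifier present; test concentration not given here.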 The following applies: S. pombe 972 growth, higher = more signal, called active from +8 up or from −8 down.
Test [14] can be described thus: budding yeast growth modifiers under rapamycin – strain BY4716, OD600, 96 h, primary screen (AID 1091). Note: test concentration not given here. As to conditions: S. cerevisiae BY4716 + rapamycin, higher = more signal, called active from +8 up or from −8 down.
Test [15] addresses Torsin-1A-interacting protein 2 (Homo sapiens) (UniProt Q8NFQ8). Kind of test: small molecules binding lysate-expressed LULL1 – cell lysate, human LULL1 lysate, 635/667 nm fluorescence, primary screen (AID 1092).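 Note: score merges per-feature 667 nm fluorescence with signal-to-noise.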 The following applies: small-molecule microarray, hLULL1 lysate binding, 635 nm fluorescence; higher = more signal.
A short description of test [16]: optical density change of DRC41 E. coli – strain DRC41, OD650, 24 h, E. coli filamentation project, primary screen (AID 1093).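 Note: MC1000 strain lacking acrAB efflux and sulA so SOS filamentation is blocked; test concentration not given here.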 As to conditions: E. coli DRC41 growth, higher = more signal, called active from +8 up or from −8 down.
Test [17] can be described thus: probe aLefty2 binding to arrayed compounds – biochemical, biotinylated probe, 635/667 nm fluorescence, primary screen (AID 1094).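 Note: score merges spot fluorescence near 667 nm with spot signal-to-noise ratio.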 As to conditions: small-molecule microarray, higher = more signal.
For test [18], the system named is Noggin (protein binding on small-molecule microarray). Kind of test: small molecules binding Noggin protein – biochemical, 635/667 nm fluorescence, primary screen (AID 1095).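 Note: score merges 667 nm feature fluorescence with signal to noise over triplicate slides.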 As to conditions: 635 nm fluorescence, higher = more signal.
In test [19] the target is Neurogenic locus notch homolog protein 3 (Homo sapiens) (UniProt Q9UM47). Kind of test: small molecules binding NOTCH3 protein – biochemical, 635/667 nm fluorescence, primary screen (AID 1096). The following applies: small-molecule microarray, 635 nm fluorescence, higher = more signal.
Test [20] in a line: probe aEGFR binding to arrayed compounds – biochemical, biotinylated probe, 635/667 nm fluorescence, primary screen (AID 1097).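 Note: probe is a biotinylated anti-EGFR antibody binding compounds printed on slides; score combines fluorescence near 667 nm and signal to noise of each spot.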 The following applies: small-molecule microarray, higher = more signal.

Chain of Neurogenic locus notch homolog protein 2 (Homo sapiens) (Q04721 whole entry, looked up, canonical isoform): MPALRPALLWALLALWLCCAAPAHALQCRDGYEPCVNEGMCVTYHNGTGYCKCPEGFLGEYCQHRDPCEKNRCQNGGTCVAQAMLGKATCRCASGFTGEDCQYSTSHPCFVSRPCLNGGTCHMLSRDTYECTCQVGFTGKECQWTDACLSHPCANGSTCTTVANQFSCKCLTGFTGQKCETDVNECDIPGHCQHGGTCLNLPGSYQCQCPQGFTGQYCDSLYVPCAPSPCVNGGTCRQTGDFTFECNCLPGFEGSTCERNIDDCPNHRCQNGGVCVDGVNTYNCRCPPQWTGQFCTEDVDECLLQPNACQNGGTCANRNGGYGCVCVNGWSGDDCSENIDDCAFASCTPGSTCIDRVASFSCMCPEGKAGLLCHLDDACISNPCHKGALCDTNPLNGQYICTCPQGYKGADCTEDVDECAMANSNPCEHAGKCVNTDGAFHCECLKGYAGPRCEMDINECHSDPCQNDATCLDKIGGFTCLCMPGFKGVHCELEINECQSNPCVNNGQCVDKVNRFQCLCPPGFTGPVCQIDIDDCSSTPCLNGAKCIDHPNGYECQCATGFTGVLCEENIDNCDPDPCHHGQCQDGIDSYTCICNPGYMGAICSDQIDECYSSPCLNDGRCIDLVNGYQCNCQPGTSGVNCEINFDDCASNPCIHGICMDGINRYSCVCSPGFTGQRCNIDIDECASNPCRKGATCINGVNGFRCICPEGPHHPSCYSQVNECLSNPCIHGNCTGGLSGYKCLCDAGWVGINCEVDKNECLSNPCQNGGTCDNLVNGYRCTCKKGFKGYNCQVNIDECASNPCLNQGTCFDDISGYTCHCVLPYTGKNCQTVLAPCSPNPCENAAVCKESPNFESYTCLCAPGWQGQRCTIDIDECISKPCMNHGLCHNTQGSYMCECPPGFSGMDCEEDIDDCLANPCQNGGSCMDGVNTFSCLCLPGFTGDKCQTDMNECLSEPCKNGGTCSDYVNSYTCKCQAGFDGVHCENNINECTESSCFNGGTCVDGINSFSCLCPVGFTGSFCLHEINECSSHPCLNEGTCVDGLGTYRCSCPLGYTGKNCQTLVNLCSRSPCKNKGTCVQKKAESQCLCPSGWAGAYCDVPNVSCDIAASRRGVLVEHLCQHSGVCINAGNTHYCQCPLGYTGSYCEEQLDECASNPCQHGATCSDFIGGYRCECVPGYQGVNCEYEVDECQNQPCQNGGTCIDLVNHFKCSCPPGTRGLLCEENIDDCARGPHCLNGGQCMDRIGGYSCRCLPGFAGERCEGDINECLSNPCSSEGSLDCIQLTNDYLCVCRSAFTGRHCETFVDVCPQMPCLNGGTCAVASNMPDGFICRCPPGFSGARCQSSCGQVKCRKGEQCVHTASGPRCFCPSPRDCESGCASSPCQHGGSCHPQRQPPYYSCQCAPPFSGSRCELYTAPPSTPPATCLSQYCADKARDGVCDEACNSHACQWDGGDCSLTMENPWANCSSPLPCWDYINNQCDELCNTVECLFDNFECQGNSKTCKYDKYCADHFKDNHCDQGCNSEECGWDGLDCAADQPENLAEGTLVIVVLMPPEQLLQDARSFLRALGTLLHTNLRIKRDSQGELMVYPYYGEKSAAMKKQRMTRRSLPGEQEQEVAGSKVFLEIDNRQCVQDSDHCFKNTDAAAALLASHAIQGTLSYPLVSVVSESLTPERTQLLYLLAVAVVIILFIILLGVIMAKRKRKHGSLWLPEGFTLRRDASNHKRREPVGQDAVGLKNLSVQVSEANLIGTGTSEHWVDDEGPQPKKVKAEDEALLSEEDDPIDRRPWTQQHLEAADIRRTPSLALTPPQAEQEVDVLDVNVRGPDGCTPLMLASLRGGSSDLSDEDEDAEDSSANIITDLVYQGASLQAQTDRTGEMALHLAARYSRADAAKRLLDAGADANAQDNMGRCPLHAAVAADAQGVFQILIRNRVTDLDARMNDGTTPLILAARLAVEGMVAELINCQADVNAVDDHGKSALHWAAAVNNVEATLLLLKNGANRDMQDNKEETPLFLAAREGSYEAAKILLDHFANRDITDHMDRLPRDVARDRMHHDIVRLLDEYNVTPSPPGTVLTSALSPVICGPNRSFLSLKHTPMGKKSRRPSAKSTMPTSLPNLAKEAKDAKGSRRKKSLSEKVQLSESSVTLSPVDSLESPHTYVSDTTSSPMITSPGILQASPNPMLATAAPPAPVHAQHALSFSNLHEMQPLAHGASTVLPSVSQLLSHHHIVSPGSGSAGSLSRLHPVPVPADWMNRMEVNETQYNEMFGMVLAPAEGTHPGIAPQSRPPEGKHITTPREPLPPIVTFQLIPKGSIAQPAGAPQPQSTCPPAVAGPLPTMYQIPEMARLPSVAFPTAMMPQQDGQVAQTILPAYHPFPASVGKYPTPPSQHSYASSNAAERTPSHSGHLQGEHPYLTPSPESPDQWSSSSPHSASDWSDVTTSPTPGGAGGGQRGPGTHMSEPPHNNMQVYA
Chain of Torsin-1A-interacting protein 2 (Homo sapiens) (Q8NFQ8 whole entry, looked up): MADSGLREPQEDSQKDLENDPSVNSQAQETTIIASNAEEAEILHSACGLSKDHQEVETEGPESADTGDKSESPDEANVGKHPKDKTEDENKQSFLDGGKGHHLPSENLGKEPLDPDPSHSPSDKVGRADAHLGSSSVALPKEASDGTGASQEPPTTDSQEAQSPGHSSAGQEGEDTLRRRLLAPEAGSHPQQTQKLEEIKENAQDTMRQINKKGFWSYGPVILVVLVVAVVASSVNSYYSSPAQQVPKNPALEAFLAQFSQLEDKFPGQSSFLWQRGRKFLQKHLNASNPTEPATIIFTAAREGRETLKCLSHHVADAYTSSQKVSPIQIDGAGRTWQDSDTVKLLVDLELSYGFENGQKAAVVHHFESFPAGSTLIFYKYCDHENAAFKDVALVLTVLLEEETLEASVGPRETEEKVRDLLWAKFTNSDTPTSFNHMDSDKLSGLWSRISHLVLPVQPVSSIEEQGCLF

Regarding `COCCOC(=O)N1C(=O)[C@@]2(c3cc(C#CC4(O)CCCCCC4)ccc31)[C@H](c1ccc(OCCO)cc1)N1[C@H](c3ccccc3)[C@H](c3ccccc3)OC(=O)[C@H]1[C@@H]2C(=O)Nc1nc2ccccc2s1`, the composite z-score in test [1] was 0.676; in [2] it was 0.54; in [3], -0.0234; in test [4], 0.874; in test [5], 1.32; in [6], 0.526. Besides, the composite z-score in test [7] is 1.04; in [9], 1.08; in [10], 0.245; in [11] it was 1.54; in test [15], 1.57; in [17] it was 0.225. Moreover, the results for the composite z-score in test [18], in test [19] and in test [20] were 1.42, 1.05 and 0.219, respectively. The z-score in [8] is 3.79 (inactive); in test [12], 1.76 (inactive); in [13], 1.05 (inactive); in test [14], 2.93 (inactive); in test [16] it was 0.11 (inactive).
For the molecule `Cc1cccc([C@H]2C[C@H]3C(Br)=C[C@@H]2C(=O)[C@]32CO2)c1`, the composite z-score in test [1] was 0.165; in test [2] it was 0.0316; in test [3], -0.182; in test [4], -0.228; in test [5] it was -0.0632; in test [6] it was -0.424. In addition, the composite z-score is -0.779 in test [7]; -0.264 in test [9]; -0.0169 in test [10]; -0.373 in test [11]; -0.831 in [15]; -0.0416 in test [17]. Also, the composite z-score in test [18] is -0.329; in test [19] it was -0.867; in test [20] it was -0.626. Moreover, the z-score in [8] was 1.02 (inactive); in test [12], -0.749 (inactive); in test [13], -20.5 (active); in test [14], -1.2 (inactive); in test [16], 0.779 (inactive).
With `O=C(CS)NCCCCCNC(=O)[C@@H]1C[C@@H]2C(=O)N[C@@H](Cc3ccccc3)C(=O)N2[C@@H]1c1cccc(OCCO)c1`, the composite z-score in test [1] is -0.0315; in test [2], 0.692; in test [3] it was -0.01; in test [4], 0.325; in test [5] it was 0.0566; in test [6], 1.43. For the same molecule, the composite z-score in [7] was 1.39; in [9], 0.0454; in test [10], -0.277; in test [11], 1.56; in [15] it was 3.04; in test [17], -0.515. The composite z-score in test [18] was 0.203; in test [19], 0.823; in test [20], -0.0271. In addition, the z-score in [8] was 0.057 (inactive); in test [12], 0.368 (inactive); in [13], -0.653 (inactive); in test [14] it was 0.658 (inactive); in test [16] it was 0.142 (inactive).
With `[N-]=[N+]=NCc1ccccc1[C@@H]1OC(c2ccc(OCCCO)cc2)=N[C@]1(Cc1ccccc1)C(=O)NCCN1CCOCC1`, the composite z-score in test [1] came out at 0.32; in test [2], 0.0026; in [3], 0.159; in test [4], 1.1; in [5], 1.4; in test [6] it was 1.25. Besides, the composite z-score in test [7] is 1.23; in test [9], 1.09; in test [10] it was -0.126; in [11], 1.53; in [15], 2.92; in test [17], 0.242. Also, the figures for the composite z-score in test [18], in test [19] and in test [20] were 0.512, 1.09 and 0.591, respectively. Further, the z-score in test [8] was 0.106 (inactive); in [12], 0.469 (inactive); in test [13], 0.75 (inactive); in test [14] it was 0.83 (inactive); in test [16] it was 1.11 (inactive).
With `COCCOC(=O)N1C(=O)[C@@]2(c3cc(C#CCCO)ccc31)[C@H](C(=O)N1CCCCCCC1)[C@H]1C(=O)O[C@H](c3ccccc3)[C@H](c3ccccc3)N1[C@@H]2c1ccccc1OCCO`, the composite z-score in [1] came out at 3.32; in test [2], 0.659; in [3], 0.688; in [4], 0.473; in [5] it was 1.43; in [6], 1.85. Besides, the composite z-score was determined as 1.18 in test [7]; 3.07 in test [9]; 0.891 in test [10]; 1.54 in test [11]; 4 in test [15]; 1.47 in test [17]. For the same molecule, the composite z-score in test [18] is 1.76; in test [19], 1.07; in [20], 0.89. The z-score in test [8] was 0.253 (inactive); in test [12], 0.658 (inactive); in test [13], -2.09 (inactive); in test [14], 1.93 (inactive); in test [16], -0.452 (inactive).
